Measurements as given in PubChem BioAssay AID1159580 (chemical genetic matrix, 2015).
Several values for one entry are separate records, joined by “and”; a condition that tells them apart may be missing. Equal values may be shown once. In all, about 5,500 compounds went through this assay and about 2,000 (36%) were called active. About 18% were inconclusive and are not listed. Cut-off read from the data, not from the text of the source: active = normalized growth mostly below about 0.91 (no sharp cut-off); inconclusive = no clear call, values can overlap the other calls; inactive = mostly above about 0.92. The list shows a part of the results.

Test: chemical genetic growth profiling, strain panel (AID 1159580);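 note: tested at 20 µM; growth read once vehicle control cultures reached saturation at 30 °C; 1 = growth at the plate median or of vehicle wells; lower values mean less growth of the strain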
Details: growth OD

Measured: normalized growth

Cc1cccc(C)c1OCC(C)N (stereo not drawn)
inactive: S. cerevisiae deletion strains, locus YKL009W, strain mrt4, hits give low values 0.972 | S. cerevisiae deletion strains, locus YKL068W, hits give low values 0.982 | S. cerevisiae deletion strains, locus YKL085W, strain MDH1 (second series), hits give low values 1.04 | S. cerevisiae deletion strains, locus YKL085W, strain MDH1, hits give low values 1.04 | S. cerevisiae deletion strains, locus YKL160W, strain elf1, hits give low values 1 | S. cerevisiae deletion strains, locus YKL190W, strain CNB1, hits give low values 0.996 | S. cerevisiae deletion strains, locus YKR001C, strain vps1, hits give low values 0.99 | S. cerevisiae deletion strains, locus YKR026C, strain gcn3, hits give low values 0.999 | S. cerevisiae deletion strains, locus YKR091W, strain srl3, hits give low values 1.01 | S. cerevisiae deletion strains, locus YLL001W, strain dnm1, hits give low values 1.02 | S. cerevisiae deletion strains, locus YLL026W, hits give low values 1.02 | S. cerevisiae deletion strains, locus YLL041C, strain sdh2, hits give low values 1.01 | S. cerevisiae deletion strains, locus YLR027C, strain aat2, hits give low values 1.01 | S. cerevisiae deletion strains, locus YLR039C, strain RIC1, hits give low values 1.02 | S. cerevisiae deletion strains, locus YLR058C, strain SHM2, hits give low values 0.998 | S. cerevisiae deletion strains, locus YLR102C, strain apc9, hits give low values 0.989 | S. cerevisiae deletion strains, locus YLR113W, strain HOG1, hits give low values 0.987 | S. cerevisiae deletion strains, locus YLR221C, strain rsa3, hits give low values 1 | S. cerevisiae deletion strains, locus YLR258W, strain gsy2, hits give low values 1.01 | S. cerevisiae deletion strains, locus YLR262C, strain YPT6 (second series), hits give low values 1.01 | S. cerevisiae deletion strains, locus YLR262C, strain YPT6, hits give low values 0.993 | S. cerevisiae deletion strains, locus YLR268W, strain sec22, hits give low values 0.993 | S. cerevisiae deletion strains, locus YLR320W, strain mms22, hits give low values 1.03 | S. cerevisiae deletion strains, locus YLR330W, strain CHS5, hits give low values 0.992 | S. cerevisiae deletion strains, locus YLR342W, strain FKS1 (second series), hits give low values 1.01 | S. cerevisiae deletion strains, locus YLR342W, strain FKS1, hits give low values 1.01 | S. cerevisiae deletion strains, locus YLR357W, strain rsc2, hits give low values 1.02 | S. cerevisiae deletion strains, locus YLR370C, strain arc18, hits give low values 1.01 | S. cerevisiae deletion strains, locus YLR371W, strain rom2, hits give low values 0.988 | S. cerevisiae deletion strains, locus YLR384C, strain iki3, hits give low values 1.01 | S. cerevisiae deletion strains, locus YLR418C, strain cdc73, hits give low values 1.03 | S. cerevisiae deletion strains, locus YML016C, strain PPZ1, hits give low values 0.995 | S. cerevisiae deletion strains, locus YML032C, strain rad52, hits give low values 1 | S. cerevisiae deletion strains, locus YML120C, strain ndi1, hits give low values 1 | S. cerevisiae deletion strains, locus YML124C, strain tub3, hits give low values 0.991 | S. cerevisiae deletion strains, locus YMR058W, strain fet3, hits give low values 1.02 | S. cerevisiae deletion strains, locus YMR078C, strain ctf18, hits give low values 0.986 | S. cerevisiae deletion strains, locus YMR125W, strain sto1, hits give low values 1.01 | S. cerevisiae deletion strains, locus YMR129W, hits give low values 0.994 | S. cerevisiae deletion strains, locus YMR205C, strain PFK2, hits give low values 1.03 | S. cerevisiae deletion strains, locus YMR223W, strain ubp8, hits give low values 1.01 | S. cerevisiae deletion strains, locus YMR231W, strain pep5, hits give low values 1.01 | S. cerevisiae deletion strains, locus YMR263W, strain SAP30, hits give low values 0.993 | S. cerevisiae deletion strains, locus YMR307W, strain GAS1, hits give low values 0.969 | S. cerevisiae deletion strains, locus YNL067W, strain RPL9B, hits give low values 1.01 | S. cerevisiae deletion strains, locus YNL071W, strain lat1, hits give low values 1.01 | S. cerevisiae deletion strains, locus YNL153C, strain GIM3, hits give low values 1.03 and 1 | S. cerevisiae deletion strains, locus YNL175C, strain NOP13, hits give low values 1 | S. cerevisiae deletion strains, locus YNL183C, strain NPR1, hits give low values 0.956 | S. cerevisiae deletion strains, locus YNL197C, strain WHI3, hits give low values 0.992 | S. cerevisiae deletion strains, locus YNL209W, strain ssb2, hits give low values 1.01 | S. cerevisiae deletion strains, locus YNL224C, strain SQS1, hits give low values 1 | S. cerevisiae deletion strains, locus YNL233W, strain BNI4, hits give low values 1.03 | S. cerevisiae deletion strains, locus YNL248C, strain rpa49, hits give low values 0.991 | S. cerevisiae deletion strains, locus YNL250W, strain rad50, hits give low values 0.987 | S. cerevisiae deletion strains, locus YNL271C, strain bni1, hits give low values 0.985 | S. cerevisiae deletion strains, locus YNL298W, strain CLA4, hits give low values 0.986 | S. cerevisiae deletion strains, locus YNL307C, strain MCK1, hits give low values 1.02 | S. cerevisiae deletion strains, locus YNL322C, strain KRE1 (second series), hits give low values 1 | S. cerevisiae deletion strains, locus YNL322C, strain KRE1, hits give low values 0.991 | S. cerevisiae deletion strains, locus YNR049C, strain mso1, hits give low values 1 | S. cerevisiae deletion strains, locus YNR052C, strain pop2, hits give low values 0.977 | S. cerevisiae deletion strains, locus YOL006C, strain TOP1, hits give low values 1.11 | S. cerevisiae deletion strains, locus YOL012C, strain htz1 1.19 | S. cerevisiae deletion strains, locus YOL147C, strain pex11, hits give low values 0.99 | S. cerevisiae deletion strains, locus YOR001W, strain rrp6, hits give low values 0.994 | S. cerevisiae deletion strains, locus YOR061W, strain CKA2, hits give low values 0.998 | S. cerevisiae deletion strains, locus YOR069W, strain VPS5, hits give low values 0.988 | S. cerevisiae deletion strains, locus YOR070C, strain gyp1, hits give low values 0.997 | S. cerevisiae deletion strains, locus YOR080W, strain dia2, hits give low values 1.01 | S. cerevisiae deletion strains, locus YOR083W, strain WHI5 (second series), hits give low values 1 | S. cerevisiae deletion strains, locus YOR083W, strain WHI5, hits give low values 0.993 | S. cerevisiae deletion strains, locus YOR106W, strain vam3, hits give low values 1.01 | S. cerevisiae deletion strains, locus YOR136W, strain idh2, hits give low values 0.987 | S. cerevisiae deletion strains, locus YOR144C, strain elg1, hits give low values 0.991 | S. cerevisiae deletion strains, locus YOR184W, strain ser1, hits give low values 1.03 | S. cerevisiae deletion strains, locus YOR231W, strain MKK1, hits give low values 0.999 | S. cerevisiae deletion strains, locus YOR265W, strain rbl2, hits give low values 1.01 | S. cerevisiae deletion strains, locus YOR270C, strain vph1, hits give low values 1.05 | S. cerevisiae deletion strains, locus YOR290C, strain snf2, hits give low values 1 | S. cerevisiae deletion strains, locus YOR316C, strain cot1, hits give low values 0.977 | S. cerevisiae deletion strains, locus YPL051W, strain arl3, hits give low values 1 | S. cerevisiae deletion strains, locus YPL078C, strain atp4, hits give low values 1 | S. cerevisiae deletion strains, locus YPL106C, strain sse1, hits give low values 1.02 | S. cerevisiae deletion strains, locus YPL240C, strain hsp82, hits give low values 1.01 | S. cerevisiae deletion strains, locus YPL241C, strain CIN2, hits give low values 0.995 | S. cerevisiae deletion strains, locus YPL256C, strain CLN2, hits give low values 0.998 | S. cerevisiae deletion strains, locus YPR119W, strain clb2, hits give low values 0.993 | S. cerevisiae deletion strains, locus YPR141C, strain kar3, hits give low values 0.983 | S. cerevisiae deletion strains, locus YPR163C, strain tif3, hits give low values 0.981 | S. cerevisiae deletion strains, locus YPR167C, strain met16, hits give low values 0.978 | S. cerevisiae deletion strains, strain wtn01, hits give low values 0.983 | S. cerevisiae strains, strain wild type, hits give low values 0.997
